# Measured values as given in PubChem BioAssay AID1345085 (National Center for Advancing Translational Sciences (NCATS), 2018).
# Records with an inconclusive call do not appear. Entries that show only a call come without a potency. Unmarked numbers belong to inactive results. Active and inactive are the calls of the source. Calls come from the whole dose curve; as a rule, active = well fitted cell-killing curve with a large enough effect; inconclusive = small, poorly fitted or top-dose-only effect, or effect the other way; inactive = no such curve, though single readings can be large or run the other way.
# System: SKOV3
# Test: Confirmatory qHTS for gynecologic anti-cancer compounds from libraries of approved drugs and bioactive compounds; note: nearly all actives have a fitted effect of over 55% in size
# Details: gynecologic cancer cell panel viability, ATPlite luminescence, 48 h; series mostly up to 57.6 µM
# In short: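 Seeding 1,000 cells per well preceded overnight (16 h) attachment, after which 48 h drug treatment across 57.5 uM–0.977 nM (11 points) was applied. Remaining cellular ATP, detected by ATPlite luminescence, defined IC50.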
# Potency is the fitted concentration of half-maximal effect.
Compound,Potency,"activity change, negative = viability loss"
Cc1cnc(Nc2cccc(CN3CCOCC3)c2)nc1Nc1cccc(S(=O)(=O)NC(C)(C)C)c1,10.9 µM (active),
O=C(CCCCCCNC(=O)c1cnc(N(c2ccccc2)c2ccccc2)nc1)NO,12.2 µM (active),
CC[C@H](CC#N)OC(=O)N[C@@H](C)c1cccc(NC(=O)Nc2ccc(-c3cnco3)c(OC)c2)c1,inactive,
CCCC(=O)O[C@]1(C(=O)CCl)[C@@H](C)C[C@H]2[C@@H]3CCC4=CC(=O)C=C[C@]4(C)[C@@]3(F)C(=O)C[C@@]21C,inactive,
CN[C@@H](C)C(=O)N[C@H]1CN(C(=O)CC(C)C)CC[C@H]2CC[C@@H](C(=O)NC(c3ccccc3)c3ccccc3)N2C1=O,0.611 µM (active),
C[C@]12CCC(=O)C=C1CC[C@@H]1[C@@H]2[C@@H](O)C[C@@]2(C)[C@H]1CC[C@]2(O)C(=O)CO,inactive,
C[C@@]1(C(=O)Nc2ccc(F)nc2)CCCN1c1nc(Nc2cc(C3CC3)[nH]n2)c2cccn2n1,3.43 µM (active),
Cc1csc(NC(=O)c2sc3nc4c(c(C(F)(F)F)c3c2N)CCC4)n1,1.53 µM (active),
Cc1cnc(CNC(=O)c2c(=O)c3ccc(N4CCCN(C)CC4)nc3n3c2sc2ccccc23)cn1,,5.48% [at 10.7 µM]
NS(=O)(=O)OC[C@@H]1C[C@@H](n2ccc3c(N[C@H]4CCc5ccccc54)ncnc32)C[C@@H]1O,inactive,
S=c1nc[nH]c2nc[nH]c12,5.44 µM (active),
CN(C)C1CCN(C(=O)c2ccc(NC(=O)Nc3nc(N4CCOCC4)nc(N4CCOCC4)n3)cc2)CC1,0.109 µM (active),
COc1cc2c(Oc3ccc(-c4cnc(Nc5ccc(F)cc5)n(C)c4=O)cc3F)ccnc2cc1OCCCN1CCOCC1,inactive,
Cc1nc(Nc2n[nH]c3c2CN(C(=O)NC(CN(C)C)c2ccccc2)C3(C)C)c2sccc2n1 (stereo not given),3.06 µM (active),
CCn1c(-c2nonc2N)nc2c(C#CC(C)(C)O)ncc(OCC3CCCNC3)c21 (stereo not given),inactive,
FC(F)(F)c1ccc(/C=C/c2nc(COc3ccc(CCCCn4ccnn4)cc3)co2)cc1,inactive,
COc1ccc(CCC(=O)c2c(O)cc(O[C@@H]3O[C@H](CO)[C@@H](O)[C@H](O)[C@H]3O[C@@H]3O[C@@H](C)[C@H](O)[C@@H](O)[C@H]3O)cc2O)cc1O,inactive,
CC(=O)NCC(=O)N1C2CCC1c1cc(Nc3ncc(C(F)(F)F)c(NC4CCC4)n3)ccc12 (stereo not given),17.2 µM (active),
CCN1CCN(Cc2ccc(Nc3ncc(F)c(-c4cc(F)c5nc(C)n(C(C)C)c5c4)n3)nc2)CC1,inactive,
CCN(CC)CCCC(C)Nc1ccnc2cc(Cl)ccc12 (stereo not given),inactive,
Nc1ccccc1NC(=O)c1ccc(CNc2nccc(-c3cccnc3)n2)cc1,0.432 µM (active),
COc1ccc2cc3[n+](cc2c1OC)CCc1cc2c(cc1-3)OCO2,inactive,
COc1ccc2c(c1)c(CC(=O)O)c(C)n2C(=O)c1ccc(Cl)cc1,inactive,
CC(Oc1cc(-n2cnc3ccc(CN4CCN(C)CC4)cc32)sc1C(N)=O)c1ccccc1C(F)(F)F (stereo not given),19.3 µM (active),
CCN[C@H]1C[C@H](C)S(=O)(=O)c2sc(S(N)(=O)=O)cc21,inactive,
CC(=O)Nc1cccc(-n2c(=O)n(C3CC3)c(=O)c3c(Nc4ccc(I)cc4F)n(C)c(=O)c(C)c32)c1,0.306 µM (active),
Oc1cn2c(n1)Nc1ccc(Cl)c(Cl)c1C2,inactive,
Cc1cnc(Nc2ccc(OCCN3CCCC3)cc2)nc1Nc1cccc(S(=O)(=O)NC(C)(C)C)c1,10.9 µM (active),
O=C1Cc2cc(CCN3CCN(c4nsc5ccccc45)CC3)c(Cl)cc2N1,inactive,
NS(=O)(=O)c1ccc(Nc2nc(OCC3CCCCC3)c3[nH]cnc3n2)cc1,inactive,
